# Source: PubChem BioAssay (Fisher Drug Discovery Resource Center)
# mcGAS inh = cyclic GMP-AMP synthase inhibitors, mouse, primary biochemical chemiluminescence; inhibition, % at 12.5 µM; Q8C6L5; 160,000 tested, 0.15% active; recombinant cGAS, Kinase-Glo ATP depletion luminescence
# NPYLR7 ag = agonists of mosquito NPYLR7 receptor, primary screen, cell-based, Aedes aegypti, calcium fluorescence, mosquito biting behavior | activation, % at 10 µM | AID 1259423, 2018 | 270,000 tested, 0.15% active | HEK293T NPYLR7/Galpha15, GCaMP6s calcium fluorescence | Aedes aegypti neuropeptide Y-like receptor 7 (NPYLR7); in the data active = activation above about 40%
# hcGAS lum = Primary biochemical luminescence assay for human cyclic GMP-AMP synthase inhibitors; AID 1259398, 2018; 290,000 tested, 0.081% active; inhibition, % at 12.5 µM; recombinant h-cGAS, ATP depletion, Kinase-Glo luminescence
# Target sequence (Q8N884 whole entry, looked up): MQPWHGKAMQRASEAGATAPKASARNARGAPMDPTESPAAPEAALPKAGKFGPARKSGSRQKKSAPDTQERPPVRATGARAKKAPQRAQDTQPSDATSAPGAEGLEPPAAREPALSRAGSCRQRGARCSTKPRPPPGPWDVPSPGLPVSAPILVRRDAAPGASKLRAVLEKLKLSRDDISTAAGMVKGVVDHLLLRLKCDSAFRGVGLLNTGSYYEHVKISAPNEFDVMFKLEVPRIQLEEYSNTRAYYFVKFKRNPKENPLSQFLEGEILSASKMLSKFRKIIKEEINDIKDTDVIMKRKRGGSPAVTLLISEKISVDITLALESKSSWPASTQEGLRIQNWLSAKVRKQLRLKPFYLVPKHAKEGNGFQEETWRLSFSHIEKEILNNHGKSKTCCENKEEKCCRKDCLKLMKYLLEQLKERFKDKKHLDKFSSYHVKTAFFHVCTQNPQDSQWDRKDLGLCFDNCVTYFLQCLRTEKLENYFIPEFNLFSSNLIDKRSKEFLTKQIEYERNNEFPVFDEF
# Hits are given with their value; n = inactive; x = no result shown; + = active, no number; ! = not active in a repeat. This is a sample that favours compounds with a hit; in the whole collection about 0.24% have one here. Rule as the data show it, unless noted: active = inhibition above about 40%; inactive = the rest.
SMILES,mcGAS inh,NPYLR7 ag,hcGAS lum
CCOC(=O)N1CCc2c(sc(NC(=O)C(C)C)c2-c2nc3ccccc3s2)C1,x,n,n
O=C(CC1C(=O)NC2(CCCC2)CN1CCc1ccccc1)NC1CC1 (centres undefined),x,n,n
O=C1c2ccc(O)c(O)c2C(=O)c2c(O)ccc(O)c21,79,x,47
Cc1cc(C)nc(N2CCCC(C(=O)NCC3CCCN4CCCCC34)C2)n1 (centres undefined),n,x,n
CC(=O)c1c(C)[nH]c(C(=O)Cn2cc(C(F)(F)F)cc(Cl)c2=O)c1C,n,n,74
COc1cc(Br)c(O)c(/C=N\n2c(C)n[nH]c2=S)c1,x,134,n
CCSc1ccc(NC(=O)c2cnc(-c3ccccc3)nc2)cn1,x,n,n
CN1CCc2c(sc(NC(=O)Cc3ccccc3)c2-c2nc3ccccc3s2)C1,n,45,n
O=c1oc(C=Cc2ccco2)nc2sc3c(c12)CCCC3,x,n,n
O=C(Nc1ccc(C(F)(F)F)cc1)c1ccn(-c2cccc(Cl)c2)n1,x,n,n
CN1CCN(c2nc3ccccn3c(=O)c2/C=C2\SC(=S)N(CC3CCCO3)C2=O)CC1 (centres undefined),n,n,n
Clc1ccc2c(-n3ccnc3)ccnc2c1,x,n,57
CC1CN(C(=O)NCC(C)(C)c2ccccc2)CC(C)O1 (centres undefined),n,n,n
O=C(NNc1nc(-c2ccccc2)c2cc(Br)ccc2n1)c1ccc(Cl)cc1,n,n,n
Cc1oc(-c2cccs2)nc1-c1nccn1Cc1noc(C(C)C)n1,n,x,n
CCOc1cc2c(cc1N)OC(C)C2 (centres undefined),n,n,n
COc1cccc(CNC2CC2)c1OCc1nc(CO)cs1,x,46,n
CCN(CC)CCCC(C)NC(=O)c1cc(-c2ccccc2Cl)nn1-c1ccc(OC)cc1 (centres undefined),n,n,n
COc1cccc(C(=O)Oc2ccc3c(c2)O/C(=C\c2ccc(C)o2)C3=O)c1,n,n,n
CCOc1cccc2cc(-c3csc(NC(=O)C4CCN(S(C)(=O)=O)CC4)n3)oc12,x,n,n
COc1ccccc1C1CC1C(=O)N1CCCC(c2cc(C)[nH]n2)C1 (centres undefined),x,n,n
N#CCCNC(=O)c1ccc(-c2cccc(Cl)c2)s1,n,n,n
CC1CC2(C)Oc3ccccc3C3OCC1(CO)C(C)C32 (centres undefined),n,43,n
CN(C)Cc1c2ccccc2cc2ccccc12,x,n,n
Cc1ccnc(SCc2cc(=O)c(OC(=O)Cc3cccc4ccccc34)co2)n1,60,n,n
SMILES,mcGAS inh,NPYLR7 ag,hcGAS lum
COc1cc(-c2ccccc2)c2ccccc2n1,x,n,n
O=c1cc(CSc2ncnc3sc4c(c23)CCC4)nc2ccc(Br)cn12,x,n,n
COc1ccc(N2C(=O)C(=Cc3ccco3)SC2=S)cc1,n,n,n
Cc1cc(C)nc(SCc2cc(=O)c(OC(=O)Cc3cccc4ccccc34)co2)n1,68,n,n
O=C1NC2(CCSC2)C(=O)N1Cc1sc2ccccc2c1Cl (centres undefined),x,n,n
CC[n+]1c(-c2ccccc2)c2cc(N)ccc2c2ccc(N)cc21,x,n,56!
CCCCN(C)C1=CC2=CC(=C(C#N)C#N)CCC2CC1 (centres undefined),n,+,n
CCc1nc(CN2CCOc3c(cc(-c4ccc(OC)nn4)cc3OC)C2)c(C)[nH]1,n,n,n
CN(Cc1cc(-c2ccccc2)on1)C(=O)C1CC2(CCNCC2)CN1 (centres undefined),n,n,n
CC1N(C)c2ccc(C=Cc3cc[n+](C)cc3)cc2C1(C)C (centres undefined),x,67,n
CC(=O)Oc1ccc2c(c1OC(C)=O)C(=O)c1ccccc1C2=O,n,n,n
COc1ccc(-n2ccnc2-c2nc(-c3cccs3)oc2C)cn1,x,57,n
COCCn1c(C2CC(=O)N(c3ccccc3F)C2)nc2ccccc21 (centres undefined),n,n,n
CCC1=C(C(=O)OC)C(c2ccc(NC(=O)Cc3ccc(OC)cc3)cc2)NC(=S)N1CC (centres undefined),n,n,n
COC1=C(OC)C(=O)c2ccccc2C1=O,n,n,n
CS(=O)(=O)N=C1C=C(S(=O)(=O)c2ccccc2)C(=O)c2ccccc21,x,n,55
Cc1cc(=O)[nH]c(CCNC(=O)c2cccc3ccnn23)n1,x,n,n
